Source: PubChem BioAssay (Tox21)
Results filed as inconclusive are left out. The source made the active and inactive calls. Unless noted, calls come from the whole dose curve.

Key:
[1] = qHTS assay to identify small molecule agonists of the vitamin D receptor (VDR) signaling pathway - cell viability counter screen (AID 743224; active = well fitted curve in the direction sought with a large enough effect in the repeat runs; an effect the other way counts as inactive or inconclusive; note: series mostly up to about 63 µM; % is set by controls: 0 for no effect and ±100 for the full control effect; nearly all actives have a fitted effect of over 50% in size)
Outline: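 In parallel with the bla FRET readout, cytotoxicity toward VDR-bla cells after 16 h compound exposure was assessed by CellTiter-Glo, with luminescence recorded after a 30 min room-temperature incubation.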

[2] = qHTS assay to identify small molecule antagonists of the vitamin D receptor (VDR) signaling pathway - cell viability counter screen (AID 743225; active = well fitted curve in the direction sought with a large enough effect in the repeat runs; an effect the other way counts as inactive or inconclusive; note: % is set by controls: 0 for no effect and ±100 for the full control effect; nearly all actives have a fitted effect of over 50% in size)
Outline: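 Same-well multiplex: following 16 h treatment of HEK 293T cells carrying a UAS-driven beta-lactamase reporter with compound and agonist (3 nM final), and a 2 h FRET substrate step, CellTiter-Glo was added and luminescence read after 30 min.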

[3] = qHTS assay to identify small molecule agonists of the NFkB signaling pathway - cell viability counter screen (AID 1159515); note: series mostly up to about 61 µM; % is set by controls: 0 for no effect and ±100 for the full control effect; nearly all actives have a fitted effect of over 55% in size
Outline: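 Plate 2,000 NFkB-bla ME-180 cells/well; incubate overnight. Add compounds, 5 hr at 37 C. Add FRET substrate, 1.5 hr RT. Add CellTiter-Glo, 30 min RT; read luminescence.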

[4] = qHTS assay to identify small molecule agonists of the endoplasmic reticulum stress response signaling pathway (AID 1159516; active = well fitted activation curve with a large enough effect in the signal ratio in the repeat runs, not every such curve was filed as active; the % refers to the signal ratio; note: % is set by controls: 0 for no effect and ±100 for the full control effect)
Outline: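 Beta-lactamase expression from the ER stress response element in HeLa reporter cells is quantified with the LiveBLAzer B/G FRET substrate, read at 405 nm excitation after 2 hr at room temperature, following 5 hr compound treatment at 37 C.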

[5] = qHTS assay to identify small molecule agonists of the endoplasmic reticulum stress response signaling pathway - cell viability counter screen (AID 1159517); note: series mostly up to about 61 µM; % is set by controls: 0 for no effect and ±100 for the full control effect; nearly all actives have a fitted effect of over 50% in size
Outline: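 Cpd-treated ESRE-bla HeLa (5 hr, 37 C) → LiveBLAzer 2 hr RT → CellTiter-Glo 30 min RT → luminescence.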

[6] = qHTS assay to identify small molecule antagonists of the retinoid-related orphan receptor gamma (ROR-gamma) signaling pathway - cell viability counter screen (AID 1159520; active = well fitted curve in the direction sought with a large enough effect in the repeat runs; an effect the other way counts as inactive or inconclusive; note: % is set by controls: 0 for no effect and ±100 for the full control effect; nearly all actives have a fitted effect of over 50% in size)
Outline: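 Tet-on ROR gamma CHO cells (1,000/well) were plated 4 hr, given compounds in DMSO for 2 hr at 37 C, then induced with 1 uM final doxycycline for 16 hr. Viability was read as ATP by CellTiter-Glo luminescence after 30 min.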

[7] = target: Nuclear receptor ROR-gamma (Homo sapiens) (UniProt P51449); assay: qHTS assay to identify small molecule antagonists of the retinoid-related orphan receptor gamma (ROR-gamma) signaling pathway (AID 1159521; active = well fitted curve in the direction sought with a large enough effect in the repeat runs; an effect the other way counts as inactive or inconclusive; note: nearly all actives have a fitted effect of over 50% in size; note: potency is the fitted concentration of half-maximal effect;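 for activity change, negative = inhibition: CHO cells with doxycycline inducible ROR-gamma driving an RORE luciferase reporter; top concentration of the series differs between compounds; % is set by controls: 0 for no effect and ±100 for the full control effect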)
Outline: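 Inducible-expression reporter assay: doxycycline (1 uM final) switched on RORγ in CHO cells bearing a ROR response element-luciferase construct, with test compounds present from 2 h beforehand. Decreased luminescence after 16 h defined antagonist activity.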

[8] = qHTS assay to identify small molecule agonists of the AP-1 signaling pathway - cell viability counter screen (AID 1159525); note: nearly all actives have a fitted effect of over 55% in size
Outline: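 Each titration point was normalised to DMSO and tetra n-octyl ammonium bromide controls. The read was Cell Titer Glo luminescence after 30 min at RT, following 5 h compound exposure of ME-180 AP-1-bla cells at 37 °C.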

[9] = qHTS assay to identify small molecule agonists of the AP-1 signaling pathway (AID 1159526); note: % is set by controls: 0 for no effect and ±100 for the full control effect

O=C1c2cccc(O)c2C(=O)c2c(O)cc(CO)cc21
inactive: Potency [1] | Potency [2] | Potency [3] | Potency [4] | outcome [5] | Potency [6] | Potency [7] | Potency [8] | Potency [9]

CC(=O)/C=C/C1C(C)=CCCC1(C)C (centres undefined)
inactive: Potency [1] | Potency [2] | Potency [3] | Potency [4] | outcome [5] | Potency [6] | Potency [7] | Potency [8] | Potency [9]

N#Cc1c(F)cccc1F
inactive: Potency [1] | Potency [2] | Potency [3] | Potency [4] | outcome [5] | Potency [6] | Potency [7] | Potency [8] | Potency [9]

CC(=O)NCCCS(=O)(=O)O
inactive: Potency [1] | Potency [3] | Potency [4] | outcome [5] | Potency [6] | Potency [7] | Potency [8] | Potency [9]

NC1CCN(c2nc3c(cc2F)c(=O)c(C(=O)O)cn3-c2ccc(F)cc2F)C1 (centres undefined)
inactive: Potency [1] | Potency [2] | Potency [3] | Potency [4] | outcome [5] | Potency [6] | Potency [7] | Potency [8] | Potency [9]

Cc1ccc(C)o1
inactive: Potency [1] | Potency [2] | Potency [3] | Potency [4] | outcome [5] | Potency [6] | Potency [7] | Potency [8] | Potency [9]

FC(F)(F)C(F)(F)C(F)(F)C(F)(F)C(F)(F)C(F)(F)CCI
inactive: Potency [1] | Potency [2] | Potency [3] | Potency [4] | outcome [5] | Potency [6] | Potency [7] | Potency [8] | Potency [9]

COC(Cc1ccccc1)OC
inactive: Potency [1] | Potency [2] | Potency [3] | Potency [4] | outcome [5] | Potency [6] | Potency [7] | Potency [8] | Potency [9]

CCOc1ccc2[nH]cc(C(=O)NCc3ccccc3)c(=O)c2n1
inactive: Potency [1] | Potency [2] | Potency [3] | Potency [4] | outcome [5] | Potency [6] | Potency [7] | Potency [8] | Potency [9]

CC(C)(C)C(=O)OCOP(=O)(COCCn1cnc2c(N)ncnc21)OCOC(=O)C(C)(C)C
active: Potency [7] 11.9 µM
inactive: Potency [1] | Potency [2] | Potency [3] | Potency [4] | outcome [5] | Potency [6] | Potency [8] | Potency [9]

SC1CCCC1
inactive: Potency [1] | Potency [2] | Potency [3] | Potency [4] | outcome [5] | Potency [6] | Potency [7] | Potency [8] | Potency [9]

O=S(=O)(O)c1ccc(O)c2ncccc12
inactive: Potency [1] | Potency [3] | Potency [4] | outcome [5] | Potency [6] | Potency [7] | Potency [8] | Potency [9]

OCCC1CCCCN1 (centres undefined)
inactive: Potency [1] | Potency [2] | Potency [3] | Potency [4] | outcome [5] | Potency [6] | Potency [7] | Potency [8] | Potency [9]

COc1ccc(C(C)=O)cc1
inactive: Potency [1] | Potency [2] | Potency [3] | Potency [4] | outcome [5] | Potency [6] | Potency [7] | Potency [8] | Potency [9]

CC(=O)/C(C)=C/C1C(C)=CCCC1(C)C (centres undefined)
inactive: Potency [1] | Potency [2] | Potency [3] | Potency [4] | outcome [5] | Potency [6] | Potency [7] | Potency [8] | Potency [9]

Cn1c(=O)c2c(ncn2CC(O)CO)n(C)c1=O (centres undefined)
inactive: Potency [1] | Potency [2] | Potency [3] | Potency [4] | outcome [5] | Potency [6] | Potency [7] | Potency [8] | Potency [9]

NCc1ccccc1
inactive: Potency [1] | Potency [2] | Potency [3] | Potency [4] | outcome [5] | Potency [6] | Potency [7] | Potency [8] | Potency [9]

Cc1ccc(C(N)=O)cc1N
inactive: Potency [1] | Potency [2] | Potency [3] | Potency [4] | outcome [5] | Potency [6] | Potency [7] | Potency [8] | Potency [9]

O=C(c1ccccc1)c1ccc2n1CCC2C(=O)O (centres undefined)
inactive: Potency [1] | Potency [2] | Potency [3] | Potency [4] | outcome [5] | Potency [6] | Potency [7] | Potency [8] | Potency [9]

CC(C)(C)c1ccc(S)cc1
inactive: Potency [1] | Potency [2] | Potency [3] | Potency [4] | outcome [5] | Potency [6] | Potency [7] | Potency [8] | Potency [9]

CCCCOC(O)CC (centres undefined)
inactive: Potency [1] | Potency [2] | Potency [3] | Potency [4] | outcome [5] | Potency [6] | Potency [7] | Potency [8] | Potency [9]

CN(c1nccc(=O)[nH]1)C1CCN(c2nc3ccccc3n2Cc2ccc(F)cc2)CC1
inactive: Potency [1] | Potency [3] | Potency [4] | outcome [5] | Potency [6] | Potency [7] | Potency [8] | Potency [9]

CC(C)CCCCCCOC(=O)c1ccc(C(=O)OCCCCCCC(C)C)c(C(=O)OCCCCCCC(C)C)c1
inactive: Potency [1] | Potency [2] | Potency [3] | Potency [4] | outcome [5] | Potency [6] | Potency [7] | Potency [8] | Potency [9]

O=C(CCN1CCN2CCCC2C1)N1c2ccccc2Sc2ccc(Cl)cc21 (centres undefined)
inactive: Potency [1] | Potency [2] | Potency [3] | Potency [4] | outcome [5] | activity, negative = cytotoxicity [6] -0.0801% [at 19 µM] | activity change, negative = inhibition [7] -2.48% [at 19 µM] | viability change, negative = cytotoxic [8] -1.69% [at 15.8 µM] | activation [9] -5.81% [at 15.8 µM]

CC(C)(C)c1cc(CO)cc(C(C)(C)C)c1O
inactive: Potency [1] | Potency [3] | Potency [4] | outcome [5] | Potency [6] | Potency [7] | Potency [8] | Potency [9]

C[Si](C)O[Si](C)(C)O[Si](C)(C)O[Si](C)C
inactive: Potency [1] | Potency [2] | Potency [3] | Potency [4] | outcome [5] | Potency [6] | Potency [7] | Potency [8] | Potency [9]

O=C(O)COC(=O)Cc1ccccc1Nc1c(Cl)cccc1Cl
inactive: Potency [1] | Potency [3] | Potency [4] | outcome [5] | Potency [6] | Potency [7] | Potency [8] | Potency [9]

CCCCCCCCCCCCCCC1CO1 (centres undefined)
inactive: Potency [1] | Potency [2] | Potency [3] | Potency [4] | outcome [5] | Potency [6] | Potency [7] | Potency [8] | Potency [9]

O=C(NS(=O)(=O)/C=C/c1cccs1)c1ccc(F)cc1Br
inactive: Potency [1] | Potency [2] | Potency [3] | Potency [4] | outcome [5] | Potency [6] | Potency [7] | Potency [8] | Potency [9]

CCCCC(CC)(CO)CO
inactive: Potency [1] | Potency [2] | Potency [3] | Potency [4] | outcome [5] | Potency [6] | Potency [7] | Potency [8] | Potency [9]

CCCC[C@H]1CN(CC2CCOCC2)C(=O)OC12CCN(C1(C)CCN(C(=O)c3c(C)ncnc3C)CC1)CC2
inactive: Potency [1] | Potency [2] | Potency [3] | Potency [4] | outcome [5] | Potency [6] | Potency [7] | Potency [8] | Potency [9]

CCCCCCc1ccc(N)cc1
inactive: Potency [2] | Potency [3] | Potency [4] | outcome [5] | Potency [6] | Potency [7] | Potency [8] | Potency [9]

COc1ccc(OC)c(OC)c1
inactive: Potency [1] | Potency [2] | Potency [3] | Potency [4] | outcome [5] | Potency [6] | Potency [7] | Potency [8] | Potency [9]

CC(=O)Nc1ccc(/C=N/NC(N)=S)cc1
inactive: Potency [1] | Potency [2] | Potency [3] | Potency [4] | outcome [5] | Potency [6] | Potency [7] | Potency [8] | Potency [9]

O=C(O)c1cn(C2CC2)c2cc(Cl)c(F)cc2c1=O
inactive: Potency [1] | Potency [2] | Potency [3] | Potency [4] | outcome [5] | Potency [6] | Potency [7] | Potency [8] | Potency [9]
